Screening results as filed in PubChem.
Tau FP inhib – blocks human tau fibril formation measured by polarization | AID 1468 | K18 P301L tau heparin fibrillization, Alexa594 FP, 6 h | P10636 | 280,000 tested, 0.39% active | Potency, µM (doses to about 57.7 µM), for inactives: at the highest dose activity, negative = inhibition, most hits filed as inhibitors; further: potency means the concentration at half of the fitted maximal effect; on the % scale 0 is the no-effect control and ±100 the full control effect; nearly all actives have a fitted effect of over 55% in size
Target sequence (P10636 561-689 P618L limits assumed): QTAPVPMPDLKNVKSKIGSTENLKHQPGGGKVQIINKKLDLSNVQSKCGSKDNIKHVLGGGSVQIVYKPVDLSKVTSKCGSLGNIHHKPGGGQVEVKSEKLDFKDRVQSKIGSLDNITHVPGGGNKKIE
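K18 P301L tau (15 uM unlabeled/0.24 uM Alexa 594-labeled, final) + compound + heparin 20 uM final; 100 mM NaOAc pH 7; 6 hr 37 C; ThT 30 uM final added, 1 hr RT; FP ex 555/em 632 nm.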
Tau fluor counter – counter-screen for tau fibril formation inhibitors | AID 1463 | Potency, µM (series often up to 57.7 µM), without a hit: at the top dose activity change, negative = decrease | tau K18 P301L Alexa594 fluorescence, heparin fibrillization | 280,000 tested, 0.93% active; further: potency means the concentration at half of the fitted maximal effect; on the % scale 0 is the no-effect control and ±100 the full control effect; nearly all actives have a fitted effect of over 55% in size
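Human tau K18 P301L (15 uM unlabeled, 0.24 uM Alexa 594-labeled) in 100 mM sodium acetate pH 7 with 20 uM heparin, 6 hr at 37 C. ThT 30 uM added, 1 hr ambient; Alexa 594 FP and total fluorescence read at 555/632 nm.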
Tau fibril ThT – tau fibrillization inhibition (ThT binding). recombinant tau K18 P301L (four-repeat tau fragment), heparin-induced fibrillization, ThT fluorescence. 270,000 tested, 2.1% active. P10636. Potency, µM (top dose mostly 57.4 µM), inactives show top-dose activity, negative = inhibition, actives largely listed as inhibitors. AID 1460; further: potency means the concentration at half of the fitted maximal effect; on the % scale 0 is the no-effect control and ±100 the full control effect; nearly all actives have a fitted effect of over 55% in size
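In this qHTS, human K18 P301L tau is incubated with compound and heparin for 6 hr at 37 C, and Thioflavin T fluorescence then reports fibril load.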
CBFb RUNX1 block – CBF-beta/RUNX1 interaction disruption; AlphaScreen CBFb-His/RUNX1-biotin binding, biochemical; Potency, µM (top dose mostly 59.8 µM), for the others: at the top dose activity, negative = inhibition, hits mostly inhibitors; 230,000 tested, under 10 active; further: % of control where 0% means no effect
Target sequence (Q01196 whole entry, looked up): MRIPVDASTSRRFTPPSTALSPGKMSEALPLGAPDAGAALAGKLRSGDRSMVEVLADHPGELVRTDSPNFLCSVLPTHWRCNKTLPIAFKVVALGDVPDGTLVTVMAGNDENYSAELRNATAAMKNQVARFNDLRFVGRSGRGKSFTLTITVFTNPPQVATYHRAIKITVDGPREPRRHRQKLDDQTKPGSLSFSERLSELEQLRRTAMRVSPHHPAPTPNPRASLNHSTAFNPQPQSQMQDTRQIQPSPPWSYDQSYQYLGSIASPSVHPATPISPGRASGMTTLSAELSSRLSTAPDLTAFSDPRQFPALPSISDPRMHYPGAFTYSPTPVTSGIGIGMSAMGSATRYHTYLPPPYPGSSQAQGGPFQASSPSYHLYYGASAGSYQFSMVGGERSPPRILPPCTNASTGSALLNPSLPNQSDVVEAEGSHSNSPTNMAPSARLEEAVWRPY
Target sequence (Q13951 whole entry, looked up): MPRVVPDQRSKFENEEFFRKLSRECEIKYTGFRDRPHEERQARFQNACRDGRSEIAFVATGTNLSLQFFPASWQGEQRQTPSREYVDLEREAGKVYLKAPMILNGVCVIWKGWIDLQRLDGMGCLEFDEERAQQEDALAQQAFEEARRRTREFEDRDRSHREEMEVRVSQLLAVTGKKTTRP
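Compounds were screened at multiple concentrations against a preformed CBF-beta(His)/RUNX1(biotin) complex (30 nM of each) for 15 min at room temperature, followed by 90 min with nickel and streptavidin beads and AlphaScreen reading.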
Lamin A splicing – modulators of lamin A splicing. 200,000 tested, 0.01% active. HeLa LMNA splicing GFP/RFP minigene ratio, 48 h. Potency, µM (titrated, usually from 46.1 µM), for the others: top-dose ratio change, negative = inhibition, most hits filed as inhibitors; active means well fitted inhibition curve with a large enough effect in the signal ratio, with a control signal flat, not every such curve was filed as active; inconclusive means small, poorly fitted or top-dose-only effect, or effect the other way, or a change in a side signal; the % refers to the signal ratio; further: potency means the concentration at half of the fitted maximal effect; on the % scale 0 is the no-effect control and ±100 the full control effect
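S3 HeLa cells stably expressing lamin A-EGFP splicing minigene plus DsRed2, 600 cells/well, 48 h compound exposure at 37C. Laser-scanning cytometry; analysed as GFP (500-530 nm)/RFP (575-640 nm) total intensity ratio; 0.5% DMSO vehicle.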
JMJD2E inh – inhibitors of human JMJD2E histone demethylase; JMJD2E catalytic domain, FDH-coupled NADH fluorescence (FDH is formaldehyde dehydrogenase); Potency, µM (titrated, usually from 57.1 µM), without a hit: at the highest dose activity change, negative = inhibition, usual class: inhibitors; 230,000 tested, 1.6% active; AID 2147; active means well fitted inhibition curve with a large enough effect, not every such curve was filed as active; inconclusive means small, poorly fitted or top-dose-only effect, or another doubt; inactive means no such curve, though single readings can be large or run the other way;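 further: potency means the concentration at half of the fitted maximal effect; 0% = wells with enzyme and -100% = buffer wells without enzyme; nearly all actives have a fitted effect of over 50% in size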
* = called active by the depositor; ? = inconclusive; · = no result shown; [ ] = remark or other dose. Rows were chosen to be rich in hits. Some 3.2% of all compounds tested hit in one or more screens of this group. Unless noted, the call rests on the fitted dose curve; in most records, active means well fitted curve in the direction sought with a large enough effect; inconclusive means small, poorly fitted or top-dose-only effect, or another doubt; inactive means no such curve, though single readings can be large; an effect the other way counts as inactive or inconclusive.

SMILES	Tau FP inhib	Tau fluor counter	Tau fibril ThT	CBFb RUNX1 block	Lamin A splicing	JMJD2E inh
O=C1Nc2ccc3sc4ccccc4c3c2C1=O	4.3%	?	4.47µM*	?	2.2%[46 µM]	-17.5%
CCCCCNS(=O)(=O)c1ccc(N2CCCCS2(=O)=O)cc1	1.1%	-2.9%	-4.8%	·	1.7%[46 µM]	·
C=C1C[C@@]23CC4C5[C@@]6(C)C[C@H](O)C[C@@]57C2[C@H](O)[C@@H]1[C@H](O)[C@H]3[C@H]7N4C6	4.9%	-2.9%	-1.2%	-3.7%	·	0.8%
Cc1cccc(NC(=O)CSc2ncc3c(n2)-c2ccccc2N(Cc2ccc(F)cc2)S3(=O)=O)c1C	?	-14.0%	7.8%	·	·	·
CCCCC(=O)NC(c1cccs1)c1cc(Cl)c2cccnc2c1O (centres undefined)	-4.2%	-20.3%	-17.5%	-20.1%	?	?
CCCN1C(=O)S/C(=C\c2ccc(N3CCOCC3)o2)C1=O	-18.1%	-26.6%	17.8µM*	-8.1%	·	?
COC(=O)c1cc(OC)c(OC)cc1NCC(=O)Nc1ccc(OC)c(OC)c1	14.8%	-21.2%	-12.2%	-8.3%	?	?
O=C(N/C(=C\c1ccc([N+](=O)[O-])cc1)C(=O)N1CCCCC1)c1ccccc1	-1.5%	-19.3%	-13.9%	-8.6%	19.8%[46 µM]	-0.2%
Cc1ccc(Cl)cc1N1CCN(C(=O)Cn2cnc3onc(-c4ccc(F)cc4)c3c2=O)CC1	?	-21.2%	4.8%	·	-0.1%[46 µM]	·
CSc1nsc(/C=C/Nc2ccc(Cl)cc2)c1C#N	-7.5%	?	15.8µM*	2.0%	21.3%	-6.3%
CN(C)c1ccc(C(=O)Nc2nc3c(s2)CCCC3)cc1	5.0%	?	7.94µM*	-4.3%	?	?
CC(C)(C)OC(=O)CNC(=O)c1[nH]cnc1C(=O)Nc1ccc(Cl)cc1	25.1µM*	?	?	13.8%	·	-0.7%
CNc1nc(Cl)nc2c1ncn2CC(COC(=O)C(C)(C)C)COC(=O)C(C)(C)C	·	·	·	16.4%	·	·
Cn1cnnc1SCC(=O)c1ccc(O)c(O)c1	-1.7%	0.9%	-2.1%	-2.6%	·	10µM*
CC(C)C[C@H](NC(=O)c1[nH]cnc1C(=O)Nc1ccc(CNC(=O)OC(C)(C)C)cc1)C(=O)OCc1ccccc1	10µM*	?	11.7%	7.2%	·	31.6µM*
Cc1cc(/C=C2\SC(=S)NC2=O)c(C)n1-c1ccccc1	?	?	7.08µM*	-23.7%	·	-25.0%
CCC1=Nc2cc(C(=O)NCC3CCCO3)ccc2Sc2ccc(Br)cc21 (centres undefined)	3.98µM*	?	?	-18.6%	·	-6.7%
CC1(C)CCC[C@@]2(C)C1CC[C@@](C)(O)[C@@H]2CC[C@@](C)(O)C1CO1 (some centres undefined)	1.9%	-11.9%	-11.3%	14.4%	·	5.8%
Nc1cc(C(=O)O)c(N)c2c1C(=O)c1ccccc1C2=O	20µM*	?	4.47µM*	·	·	?
Cc1cc(C)c(S(=O)(=O)N2CCC(N3CCN(Cc4ccc(F)cc4)C(=O)C3=O)CC2)c(C)c1	-1.9%	-2.4%	-4.3%	·	?	·
C/C(N)=C(/C#N)C(=O)COC(=O)c1cc(-c2cccc3ccccc23)nc2ccccc12	11.2µM*	?	-3.2%	3.9%	-0.9%	?
O=C1/C(=C/C=C/c2ccco2)SC(=S)N1c1ccc(O)cc1	?	11.2µM*[quencher]	3.98µM*	·	·	14.1µM*
COC(=O)c1ccc(C(NC(=O)OCc2ccccc2)/C(=C/[C@@H](C)C(=O)N(C)Cc2cccnc2)c2cccnc2)cc1 (some centres undefined)	3.8%	-15.4%	-6.8%	9.0%	·	-12.5%
O=C(/C=C/c1ccc(S(=O)(=O)N2CCOCC2)cc1)NC(=S)Nc1ccc(N2CCOCC2)cc1	6.8%	?	25.1µM*	-13.2%	?	5.4%
Cc1ccc(S(=O)(=O)Nc2nc(C)c(NC(=O)Nc3ccc(Cl)cc3Cl)s2)cc1	1.2%	14.1µM*[quencher]	22.4µM*	0.3%	12.0%	-5.6%
SMILES	Tau FP inhib	Tau fluor counter	Tau fibril ThT	CBFb RUNX1 block	Lamin A splicing	JMJD2E inh
CC(/C=C/c1ccco1)=N\NC(=O)CNc1ccc2ccccc2c1	8.6%	?	7.94µM*	-3.7%	-10.6%[46 µM]	?
CCOc1ccc(CNc2ccc(N3CCCC3)cc2)cc1	?	?	7.08µM*	?	-10.5%	15.8µM*
O=C(CSc1nc2c([nH]c3ccccc32)c(=O)n1-c1cccc(Cl)c1)NCc1ccccc1	-7.4%	-20.7%	3.5%	·	0.6%[46 µM]	·
Oc1ccc(-c2nc3ccccc3s2)c(O)c1	-12.8%	?	7.4%	12.5%	·	?
Cc1ccc(OCC(=O)N/N=C\c2ccc(C)o2)c(C)c1	8.3%	-9.9%	-11.2%	13.3%	·	2.2%
Clc1ccc(-c2csc(NNC3=NCCCCC3)n2)cc1	?	?	31.6µM*	-29.7%	9.1%	1.6%
Cn1c2c(c(=O)n(C)c1=O)[C@@]1(C(=O)Nc3ccccc31)C(C#N)=C(N)O2	?	-23.1%	14.1µM*	-8.2%	-14.0%	?
CCc1c2c(nc3cccc(OC)c13)OC(CC)C2 (centres undefined)	5.1%	-8.5%	-9.9%	-1.0%	·	?
CCOc1ccccc1-c1nnc2n1N=C(c1c(OC)cccc1OC)CS2	·	·	·	3.8%	·	·
CCOC(=O)Nc1ccc(C)cc1NC(=O)OCC	-0.1%	-4.5%	-7.2%	-5.6%	1.5%	-6.3%
COc1c(Cl)ccc(Cl)c1C(=O)O	1.8%	-4.1%	-2.4%	·	10.2%	?
Cc1cc(/C=C2\SC(=Nc3ccc(F)cc3)NC2=O)c(C)n1-c1ccc(S(N)(=O)=O)cc1	9.6%	?	14.1µM*	-15.0%	?	-7.7%
CCC(Cn1nnc2ccccc2c1=O)NC(=O)Nc1ccc(C)c(C)c1 (centres undefined)	-8.4%	-16.2%	-5.2%	·	·	·
